Measured values from the supplement of paper PMC3334620.
In all, about 33,000 sequences were measured (“E-score (-0.5 to 0.5)”: median about -0.016, highest 2% from about 0.31 on). This is one part of a sample in which the highest values are shown more often than they occur.

biological target: Cst6 (UniProt P40535); test: PBM E-score (8-mer binding enrichment) (E-score (-0.5 to 0.5)); higher = stronger / more preferred TF binding; settings: protein concentration: 200 nM; construct: GST-DNA-binding domain
Chain of UniProt P40535 (P40535 whole entry, the tested form may be a part): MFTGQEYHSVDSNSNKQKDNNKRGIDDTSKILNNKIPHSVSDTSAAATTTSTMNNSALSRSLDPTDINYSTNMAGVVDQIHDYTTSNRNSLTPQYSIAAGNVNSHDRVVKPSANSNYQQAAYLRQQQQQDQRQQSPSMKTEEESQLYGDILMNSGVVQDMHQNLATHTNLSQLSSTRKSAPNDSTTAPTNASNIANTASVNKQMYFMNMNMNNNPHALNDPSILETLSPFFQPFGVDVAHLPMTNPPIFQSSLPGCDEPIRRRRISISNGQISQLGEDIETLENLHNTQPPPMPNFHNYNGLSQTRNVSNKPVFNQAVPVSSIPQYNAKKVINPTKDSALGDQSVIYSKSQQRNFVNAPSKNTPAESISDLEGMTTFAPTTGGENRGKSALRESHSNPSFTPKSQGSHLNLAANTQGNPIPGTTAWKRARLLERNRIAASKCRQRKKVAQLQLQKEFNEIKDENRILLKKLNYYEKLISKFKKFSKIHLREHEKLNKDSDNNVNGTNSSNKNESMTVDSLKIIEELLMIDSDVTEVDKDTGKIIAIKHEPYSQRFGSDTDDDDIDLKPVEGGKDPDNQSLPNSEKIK
Experimental: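 Universal 'all 10-mer' protein binding microarrays (Agilent AMADID 015681) probed with GST-tagged S. cerevisiae TFs (full-length or DBD) made by in vitro transcription/translation (PURExpress), about 100-200 nM. Bound TF was detected with fluorescent anti-GST. Each ungapped 8-mer (which stands for itself and its reverse complement) is scored by the PBM enrichment score (E-score), a modified Wilcoxon-Mann-Whitney statistic from -0.5 to +0.5, computed with the Universal PBM Analysis Suite. Scale: above 0.35 generally sequence-specific binding.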

Sequence	PBM E-score
GATAGCGC	-0.152
AATTACGT	0.462
ATGTCATC	0.432
GGAGCTGA	-0.207
CAACGTTA	0.119
AATGACCT	0.25
ATCTATCA	0.128
CCTAATTA	-0.00674
CCGCAGCA	0.0617
TATCATCA	0.341
AGTGCGGC	0.173
CAGCTGCC	-0.146
GTGGTGAA	-0.0462
CATCAAGG	-0.0962
GCACGTAA	0.232
AGGTCATA	0.168
ACGCGTCA	0.381
GCGACGTA	0.219
ATGATGAC	0.378
ACGGGCAC	-0.105
CCGCGCGA	0.255
AGGGGATG	-0.161
ACTGGGCA	-0.16
TCGGCGCA	0.071
TTACGTAA	0.493

Sequence	PBM E-score
TAATTACA	0.277
ATCCCGAA	0.00888
ATAGATGG	-0.129
GACCAAAC	0.0333
CGTCAATA	0.349
GCTATATA	0.167
TGGTCACA	0.0201
GCACCAGC	-0.176
ATTTGTGA	0.146
CCATATAA	0.105
AATTATCA	0.356
CTTATGCC	0.0646
GAACCAAA	-0.0818
ACGTAAGT	0.422
AAAAAAAA	0.317
AGGACAAC	0.0452
ATTACGAG	0.235
AGATGACC	0.0152
ATGGTGAG	0.0691
GACGATGA	0.301
CAACGCCG	0.191
GGATGTCA	0.277
TAGCCCGA	-0.177
CATCATGG	0.249
CTCATATA	-0.0189

Sequence	PBM E-score
GGAGATTA	0.13
ATAACGAA	0.217
ATTATGAC	0.394
TTACGAAA	0.284
CAGGACAA	0.0953
ACCGTCCC	-0.173
AATGTAAT	0.347
AGACGCAA	0.0971
CATCGTCG	-0.112
AGAAGTCT	-0.118
ACTCATAG	0.152
ACCAACTC	-0.0108
GGTCAACC	-0.0743
CGGACGTC	0.252
CGTCATAA	0.476
AGCTGCTG	-0.0369
TTAAATAA	0.18
CCGTCACA	0.139
CGCGGCGA	0.27
ATTATGAA	0.292
CACCGTCG	-0.174
CGGGTTCA	-0.134
ATCATCAG	0.259
CAATATAC	-0.0952
CAATGACA	0.341

Sequence	PBM E-score
AACATCCT	-0.0218
GTCTCTTA	-0.00905
CAGCGTGA	0.0151
AATCACCC	-0.00614
CCGGCCAA	-0.232
AACAGAGG	-0.0721
CGCGCCGA	0.137
ACGCTGCT	-0.22
CAAGAACA	0.053
GCGTTAAA	-0.0116
ACCATGAC	0.395
GTGACTCA	0.228
TACCTACA	0.0531
TGCGTAAA	0.218
CCAAAAAA	0.279
TGATATCA	0.426
CCGCAGGA	-0.234
ACTGACGC	0.243
ATTATAAG	0.182
AGGCTAAC	-0.114
ATATTTAC	0.175
ACGACGAA	0.0916
CAAGGCGG	0.00218
CCATGACC	0.0749
AATTGTCG	0.0471

Sequence	PBM E-score
ATTAAGAC	-0.0411
CGCATACC	0.117
AGTATATC	0.0089
ACACGTAG	0.0917
ACGGTAAA	0.129
ATTTTTTA	0.325
TAATATCA	0.319
ACAACCAG	0.0122
ATATCATA	0.315
GGATATAA	0.236
ATCACCAC	0.244
GCGATGAA	0.0225
GTTATAAA	0.269
ATCAAGGA	-0.0436
CTTATTAC	0.231
CCTCATTC	-0.0459
GATTACGC	0.329
ATTCTTAC	0.315
GATTGCGC	0.0307
CCTCATCG	0.00595
AGCTGACC	-0.126
CGCCAGCC	-0.193
CGGATGTA	-0.0158
CGCTTCGC	-0.0922
CCGTGACC	-0.145

Sequence	PBM E-score
ACATGACA	0.274
AATGTCGT	0.195
CAATATAA	0.312
CTGATGTA	0.326
AGTAATCA	0.116
CATGACGC	0.455
AGAATGAA	0.207
CCGTAATA	0.176
TATAATCA	0.308
CAATACAA	0.15
ACCGTCCA	-0.185
AGCGGAAT	-0.0286
GCGTTATA	0.0248
GCGTCACA	0.417
CATCAAAG	0.0154
GATAACCA	-0.0596
AGGAGAAG	-0.154
CACGCCCA	-0.21
CTAGATTC	-0.0987
CTGACGGA	0.165
TTTATAAA	0.359
CTTCGTCC	-0.155
CGACGTCC	-0.0701
CTGCTCCC	-0.174
ACGATGAC	0.387

Sequence	PBM E-score
ATCATCAA	0.326
GCTCAATA	0.0653
CCGCGCGC	0.151
CAACAGCA	0.00053
CAATAGGA	-0.0291
GCACCTGC	-0.114
GTGTCATA	0.249
TACTCCCA	-0.0234
CGACAACA	0.243
AACCTTAG	-0.158
ATGCCGCA	0.353
TCATTGCA	0.321
CATACGGA	0.049
CTAATTTA	0.321
AGGGTGAC	0.345
CAATGATA	0.268
AACTGTGT	0.0284
AATCATCA	0.308
CACGTGAC	0.148
AAAACCGA	0.0246
ATGTCATG	0.425
CAACCTTA	0.0972
